Experimental data from PubChem BioAssay AID686978 (National Center for Advancing Translational Sciences (NCATS), 2013).
The campaign covered roughly 420,000 compounds. About 64,000 (15%) were called active. Roughly 27% stayed inconclusive and do not appear here. Calls come from the whole dose curve; as a rule, active = well fitted inhibition curve with a large enough effect; inconclusive = small, poorly fitted or top-dose-only effect; inactive = flat fitted curve, though single readings scatter. A selection follows. Where a call stands in place of a potency, no number is given.

Test: qHTS for Inhibitors of human tyrosyl-DNA phosphodiesterase 1 (TDP1): qHTS in cells in absence of CPT; note: nearly all actives have a fitted effect of over 55% in size
Details: DT40 Tdp1-/- hTDP1 cells, no CPT, ATP luminescence, 48 h; activity change, negative = growth inhibition: at 46.2 µM (top of the series)
Outline: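 Readout: luminescence from CellTiter-Glo after 30 min in the dark at RT. Cells: DT40 Tdp1-/- with stable hTDP1, 400/well. Exposure: compounds alone, ≥48 hr, 37 °C.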
Potency is the fitted concentration of half-maximal effect.

Structure (SMILES) | Potency
O=C(NCCCn1ccnc1)c1cc(-c2ccccc2)on1 | 7.31 µM (active)
COCCNC(=O)COc1ccc(C)c(C)c1 | inactive
Cc1cccc(NC(=O)c2nnn(-c3cccc(C(F)(F)F)c3)c2N)c1 | inactive
COc1ccc(CN2CCCC(N3CCc4ccccc4C3)C2)c(O)c1 (stereo not given) | inactive
CCOC(=O)CSc1nc2c(sc(=S)n2CCc2ccccc2)c(=O)n1Cc1ccco1 | 16.4 µM (active)
O=C(COC(=O)CNC(=O)C1CCCCC1)Nc1cccc(F)c1 | inactive
C=CCn1c2c(c3ccccc31)CCC2 | inactive
CCOc1ccc(/C=C(/NC(=O)c2ccccc2)C(=O)NCCC(=O)O)cc1 | inactive
COc1cccc(NC(=O)N(Cc2cn(C)c3ccccc23)C2CCCCCC2)c1 | 5.8 µM (active)
COc1cccc(NC(=S)NC(=O)c2c(Cl)c(C)nn2C)c1 | inactive
COc1cccc(NC(=S)C(C#N)=C2N(C)c3ccccc3N2C)c1 | inactive
CCOC(=O)C1CSC(CC(=O)Nc2ccc(OCC)cc2)C(=O)N1 (stereo not given) | inactive
O=C(/C(=N\O)n1cncn1)c1ccc(Br)cc1Br | inactive
CCc1ccc(NC(=O)c2sc3nc4c(cc3c2N)CN(CC)CC4)cc1 | 18.4 µM (active)
O=C(COC(=O)c1ccccn1)NNC(=O)c1ccc([N+](=O)[O-])cc1 | inactive
CC(C(=O)O)c1ccc(C2CCCCC2)c2ccccc12 (stereo not given) | inactive
COc1ccc(C(=O)O/N=C(\N)c2ccccn2)cc1[N+](=O)[O-] | inactive
O=C(NCc1nnc(SCC(=O)N2CCCCCC2)o1)c1ccc(F)cc1 | inactive
O=C(CC1Oc2ccccc2NC1=O)NCc1ccc(F)cc1 (stereo not given) | inactive
Cc1ccc(S(=O)(=O)N(C)C)cc1NC(=O)COC(=O)C1COc2ccccc2O1 (stereo not given) | inactive
COc1ccc(C2C3=C(CCCC3=O)N(CC(=O)O)C3=C2C(=O)CCC3)cc1 | inactive
CCOC(=O)N1C(=O)C[C@](Sc2ccc(C)cc2)(C(=O)OC)[C@H]1c1ccccc1 | inactive
C=CC[n+]1c(-c2ccc(C)cc2)csc1NNC(=O)Nc1ccccc1 | 9.2 µM (active)
COc1cc(Br)cc2cc(S(=O)(=O)c3ccccc3)c(=O)oc12 | inactive
CC(C)(C)c1ccc(C(CC(=O)O)NS(=O)(=O)Cc2ccccc2)cc1 (stereo not given) | inactive

Structure (SMILES) | Potency
CC(C)(C)OC(=O)N1CCC(C(=O)NNC(=O)c2ccc(Cl)cc2Cl)CC1 | inactive
OC(CNCC1CCCO1)Cn1c2ccc(Br)cc2c2cc(Br)ccc21 (stereo not given) | 18.4 µM (active)
Cc1ccc(S(=O)(=O)NCCC(=O)NCc2ccc(Cl)cc2)cc1C | inactive
Cc1cc(C)cc(OCC(=O)OCC(=O)NC2CCCC2)c1 | inactive
C=C(C)COc1ccc(-c2n[nH]c(C)c2-c2ccccc2)c(O)c1 | 16.4 µM (active)
O=[N+]([O-])c1ccc(F)cc1Oc1nc(-c2cccnc2)nc2ccccc12 | 18.4 µM (active)
C/C(=C\c1ccco1)CN1CCC(N2CCC(C(=O)N3CCOCC3)CC2)CC1 | inactive
CCN(CC)S(=O)(=O)c1ccc2[nH]cc(C(=O)NCCc3ccccc3)c(=O)c2c1 | 14.6 µM (active)
Cc1ccc(S(=O)(=O)N(CC(=O)NCCSC2CCCCC2)c2ccccc2F)cc1 | 18.4 µM (active)
Oc1cccc(/C=N/Nc2ccc(Cl)nn2)c1O | 0.13 µM (active)
CCC(C)Sc1nnc(-c2c[nH]c3ccccc23)n1CCOC (stereo not given) | inactive
CCOC(=O)c1c(NC(=O)CN2C(=O)NC3(CCC(C)CC3)C2=O)sc(C)c1CC (stereo not given) | inactive
CCOc1ccc(-c2cn(S(=O)(=O)c3cccc4nsnc34)nc2N)cc1 | inactive
COc1ccc(OC)c(-n2c(=S)[nH]c3cc(C(=O)N4CCCCC4)ccc3c2=O)c1 | inactive
Cn1c(=O)cc(OCC(=O)N2CCN(c3ccccc3)CC2)c2ccccc21 | inactive
CCc1cc(=O)oc2c(C)c(OCC(=O)N3CC[C@@]4(O)CCCC[C@H]4C3)ccc12 | inactive
CC(C)(C)c1ccc(C(=O)NCCn2c(N)c(C#N)c3nc4ccccc4nc32)cc1 | 29.1 µM (active)
OCC1(CCc2ccccc2)CCN(Cc2ccc3nsnc3c2)CC1 | inactive
CCOc1ccc(C(=O)NC2CCN(S(=O)(=O)CC)CC2)cc1 | inactive
O=c1c2c(-c3ccccc3)ccnc2[nH]n1-c1ccccc1 | inactive
Cc1ccc(NC(=O)OCCNC(=O)c2ccncc2)cc1 | inactive
Cc1ccc(NC(=O)C2CCCN2C(=O)OCc2ccccc2)cc1C (stereo not given) | inactive
O=C(Nn1c(-c2ccc(Cl)cc2)nc2ccccc2c1=O)c1cccnc1Cl | inactive
Oc1cc2c(cc1O)CN(C(=S)NCCc1ccc(Cl)cc1)CCC2 | 8.91 µM (active)
O=C1CCC(C(=O)OCC(=O)Nc2ccc(OC(F)F)cc2)=NN1 | inactive

Structure (SMILES) | Potency
N#CCCN1CCN(S(=O)(=O)c2ccc(S(=O)(=O)NC3CC3)cc2)CC1 | inactive
CCN(CC)c1ccc2cc(C(=O)O)c(=O)oc2c1 | inactive
O=C(CCN1C(=O)/C(=C/c2cccs2)SC1=S)NNC(=O)c1cccc(O)c1 | inactive
O=C(O)c1ccc(N/N=C/c2ccc3ncccc3c2)cc1 | inactive
O=C(CSc1ncnc2scc(-c3ccccc3)c12)NCc1ccc2c(c1)OCO2 | inactive
Cc1noc(C)c1NC(=O)Nc1ccc2c(c1)C(=O)N([C@H](C)CO)C[C@H](C)[C@@H](CN(C)C(=O)Nc1ccc(C(F)(F)F)cc1)O2 | inactive
Cc1cc([N+](=O)[O-])nn1CCCC(=O)Nc1cccnc1Cl | inactive
Cc1cc(-c2cccs2)nc(-n2cccc2)n1 | inactive
NNC(=O)c1nnn(-c2nonc2N)c1CN1CCCC1 | inactive
C=C1C(=O)[C@]23C[C@H]1CCC2[C@@]1(C)C(C[C@@H]3O)[C@](C)(C(=O)O)CC[C@@H]1O (stereo not given in full) | 6.51 µM (active)
CCCCN(C)CCNC(=O)C1CCCN(S(=O)(=O)c2cccc3nsnc23)C1 (stereo not given) | inactive
CCc1noc(C)c1C(=O)N1CCN(S(=O)(=O)c2cccc(C(F)(F)F)c2)CC1 | inactive
CN(C(=N)N)c1ccc(/C=C2\C=Cc3ccccc32)cc1 | 2.82 µM (active)
O=C(NCc1ccccc1)c1onc(CSc2ccncc2)c1C(=O)NCc1ccccc1 | inactive
CC(=O)/C(C)=N\O | inactive
CCn1c(SCC(=O)Nc2ccc(S(=O)(=O)Nc3onc(C)c3C)cc2)nnc1-c1ccccc1 | inactive
CN(C)CC/C=C1\c2ccccc2CSc2ccccc21 | inactive
CC(=O)Nc1ccc(S(=O)(=O)Nc2nccc(/C=C/c3ccccc3F)n2)cc1 | inactive
O=C(Nc1ccccc1)c1ccc(NC(=O)c2cccs2)cc1 | inactive
COc1ccccc1OCc1ccc(C(=O)N2CCN(C)CC2)o1 | inactive
CCOC(=O)c1c(C)n(S(=O)(=O)c2ccc(C)cc2C)c2ccc(NS(=O)(=O)c3ccc(C)cc3C)cc12 | 20.6 µM (active)
CCN(CC)S(=O)(=O)c1ccc2nc(CSc3nnnn3-c3ccc(O)cc3)[nH]c2c1 | inactive
CCOCCCNc1nc(-c2ccccc2)nc2ccccc12 | 14.6 µM (active)
COc1ccccc1-c1n[nH]nc1C1=CC(=O)CC(C)(C)C1 | inactive
CCc1ccc(NC(=O)Cn2ncn3c(cc4ccccc43)c2=O)cc1 | inactive

Structure (SMILES) | Potency
NS(=O)(=O)c1ccc(N=Cc2ccc(Br)s2)cc1 | inactive
COc1cc(C)c(CN2CCc3nnc(C(C)NC(=O)c4cccnc4)n3CC2)cc1C (stereo not given) | inactive
O=C1CC(c2ccc(F)cc2F)c2cc3c(cc2N1)OCO3 (stereo not given) | inactive
COc1ccc(C(C(=O)NC2CCCC2)N(CCCO)C(=O)Cn2nnc(-c3ccc(C)o3)n2)cc1 (stereo not given) | inactive
COc1ccc(S(=O)(=O)N(C)CC(=O)NCCCN2CCOCC2)cc1Cl | inactive
CCC(c1nnnn1Cc1ccco1)N(Cc1cc2cc(OC)ccc2[nH]c1=O)C1CCCCC1 (stereo not given) | 23.1 µM (active)
Cc1ccc(-n2cc(CN(C)Cc3nccn3C)c(-c3cccc(C)c3)n2)cc1 | 23.1 µM (active)
O=C(CN1CCOCC1)Nc1c(Cl)cc(Cl)cc1Cl | inactive
Cc1cc([N+](=O)[O-])nn1CC(=O)Nc1ccc(Cc2ccncc2)cc1 | inactive
CCSC(C)CC1C/C(=N/O)c2c(C)noc2C1 (stereo not given) | inactive
CCOc1ccc(Cn2nnc(C(=O)Nc3ccc(OC)cc3OC)c2N)cc1 | inactive
O=C(Cc1ccccc1)Nc1ccc(NC(=O)c2cccnc2)cc1 | inactive
COCC(=O)Nc1cc(C(=O)N2CCCC(c3ccccc3)CC2)c2c(c1)nc(-c1ccncc1)n2C (stereo not given) | inactive
COc1ccc(CNC(=O)c2ccc(Br)s2)cc1OC | inactive
Nc1ccc(C(=O)OCC(=O)NC2CCCc3ccccc32)cc1[N+](=O)[O-] (stereo not given) | inactive
Cc1cccc(C)c1N1C(=O)CN(Cc2ccccc2)C1=S | inactive
O=S1(=O)CC(N2CCN(CCO)CC2)CN1Cc1cn(Cc2ccc(Cl)cc2)nn1 (stereo not given) | inactive
CCOC(=O)C1=C(C)NC(SC)=NC1c1ccccc1 (stereo not given) | inactive
COc1cc(OC)c(C(=O)NNC(=O)c2ccc(NS(=O)(=O)c3cccs3)cc2)cc1OC | inactive
C=CCn1c(CCNC(=O)c2ccccc2F)nnc1SCC(=O)Nc1ccc(OC)cc1 | inactive
CC1CCc2c(nc3ncnn3c2Nc2ccc(OC(F)(F)F)cc2)C1 (stereo not given) | 20.6 µM (active)
Cc1cccc(C)c1NC(=O)N1CC(C)OC(C)C1 (stereo not given) | inactive
O=C(OCc1nnc(-c2ccccc2)o1)c1cc(=O)[nH]c2ccccc12 | inactive
COc1cc(OC)cc(C(=O)N[C@H](C(=O)Nc2nc3ccccc3[nH]2)C(C)C)c1 | 2.59 µM (active)
COC(=O)[C@H](CC(C)C)NC(=O)N1CCCCC1C (stereo not given in full) | inactive
